Key:
Details in all cases: concentration: 1 μM, replicates: in singlicate; n = 1
[1] = system: CSNK1G1
[2] = system: CSNK1G2
[3] = system: CSNK1G3
[4] = system: CSNK2A1
[5] = system: CSNK2A2
[6] = system: T1, CTK
T1 construct: gene MATK

[7] = system: DAPK1
[8] = system: DAPK2
[9] = system: DAPK3
[10] = system: T2, DCAMKL1
T2 construct: gene DCLK1

[11] = system: T3, DCAMKL2
T3 construct: gene DCLK2

[12] = system: T4, DCAMKL3
T4 construct: gene DCLK3

[13] = system: DDR1
[14] = system: DDR2
[15] = system: T5, DLK
T5 construct: gene MAP3K12

[16] = system: T6, DMPK2
T6 construct: gene CDC42BPG

[17] = system: DMPK
[18] = system: T7, DRAK1
T7 construct: gene STK17A

[19] = system: T8, DRAK2
T8 construct: gene STK17B

[20] = system: DYRK1A
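Further: KINOMEscan kinase panel screen.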

Row | Compound | %Inh [1] [%] | %Inh [2] [%] | %Inh [3] [%] | %Inh [4] [%] | %Inh [5] [%] | %Inh [6] [%] | %Inh [7] [%] | %Inh [8] [%] | %Inh [9] [%] | %Inh [10] [%] | %Inh [11] [%] | %Inh [12] [%] | %Inh [13] [%] | %Inh [14] [%] | %Inh [15] [%] | %Inh [16] [%] | %Inh [17] [%] | %Inh [18] [%] | %Inh [19] [%] | %Inh [20] [%]
1 | CSc1cccc2c(-c3ccncn3)c(-c3ccc(F)cc3)nn12 [GW514786] | 3 | 10 | 21 | 0 | 13 | 0 | 0 | 0 | 0 | 5 | 20 | 0 | 78 | 63 | 24 | 59 | 13 | 0 | 0 | 18
2 | Cl.Cl.NCC(NC(=O)c1cc(-c2ccccc2)c(-c2ccnc3[nH]ccc23)s1)c1ccccc1 (stereo not drawn) [GSK1321561] | 14 | 89 | 81 | 5 | 38 | 0 | 0 | 3 | 12 | 0 | 0 | 10 | 99.7 | 76 | 35 | 94.7 | 82 | 41 | 0 | 13
3 | CC(=O)N1CCN(c2ccc(Nc3nccc(-c4sc(C(C)C)nc4-c4cccc(NS(=O)(=O)c5cccc(Cl)c5)c4)n3)cn2)CC1 [GSK1660437] | 0 | 0 | 10 | 13 | 0 | 27 | 14 | 0 | 6 | 9 | 19 | 52 | 98.2 | 40 | 23 | 0 | 0 | 0 | 0 | 0
4 | O=C(Nc1n[nH]c2cc(-c3ccoc3)ccc12)C1CC1 [SB-738481] | 0 | 0 | 12 | 35 | 66 | 25 | 6 | 0 | 0 | 2 | 0 | 0 | 0 | 5 | 0 | 24 | 0 | 24 | 0 | 61
5 | CCCCc1nn2ncccc2c1-c1ccnc(Nc2ccc(N3CCN(C)CC3)cc2)n1 [GW684941] | 0 | 0 | 0 | 0 | 7 | 13 | 0 | 0 | 17 | 17 | 25 | 2 | 100 | 96.2 | 47 | 50 | 0 | 5 | 0 | 17
6 | Nc1ncc(-c2ccc3nccc(-c4ccncc4)c3c2)cc1S(=O)(=O)N1CCOCC1 [GSK1627798] | 0 | 0 | 8 | 5 | 1 | 0 | 0 | 2 | 9 | 0 | 22 | 0 | 0 | 0 | 32 | 0 | 0 | 0 | 0 | 28
7 | Cl.Cl.NCC(C(=O)Nc1cc(Br)c(-c2ccnc3[nH]ccc23)s1)c1ccccc1 (stereo not drawn) [GSK1269851] | 0 | 4 | 35 | 79 | 73 | 7 | 0 | 0 | 15 | 9 | 3 | 0 | 0 | 0 | 4 | 0 | 27 | 98.8 | 0 | 50
8 | CCn1c(-c2nonc2N)nc2c(C#CC(C)(C)O)nc(OC[C@H](N)c3ccccc3)cc21 [GSK943949] | 0 | 0 | 17 | 0 | 30 | 11 | 0 | 3 | 18 | 12 | 0 | 19 | 4 | 12 | 0 | 0 | 0 | 13 | 19 | 4
9 | Cn1cc(-c2ccc3c(c2)CCN3C(=O)Cc2cccc(Cl)c2)c2c(N)ncnc21 [GSK2606590] | 31 | 0 | 29 | 8 | 30 | 0 | 1 | 5 | 0 | 12 | 19 | 0 | 99.5 | 57 | 51 | 53 | 0 | 0 | 0 | 11

From PMC5540273 (PLoS ONE, 2017)
